{
  "source": "PubChem BioAssay (EPA / NIEHS)",
  "note": "Calls of active or inactive are those of the source. How the source made its calls: active means hit-call score of the fitted dose curve at least 0.9, where 1 is the maximum; inactive means score below 0.9.",
  "data": [
    {"molecular_target": "Signal transducer and activator of transcription 3 (Homo sapiens) (UniProt P40763)", "sequence (P40763 whole entry, looked up)": "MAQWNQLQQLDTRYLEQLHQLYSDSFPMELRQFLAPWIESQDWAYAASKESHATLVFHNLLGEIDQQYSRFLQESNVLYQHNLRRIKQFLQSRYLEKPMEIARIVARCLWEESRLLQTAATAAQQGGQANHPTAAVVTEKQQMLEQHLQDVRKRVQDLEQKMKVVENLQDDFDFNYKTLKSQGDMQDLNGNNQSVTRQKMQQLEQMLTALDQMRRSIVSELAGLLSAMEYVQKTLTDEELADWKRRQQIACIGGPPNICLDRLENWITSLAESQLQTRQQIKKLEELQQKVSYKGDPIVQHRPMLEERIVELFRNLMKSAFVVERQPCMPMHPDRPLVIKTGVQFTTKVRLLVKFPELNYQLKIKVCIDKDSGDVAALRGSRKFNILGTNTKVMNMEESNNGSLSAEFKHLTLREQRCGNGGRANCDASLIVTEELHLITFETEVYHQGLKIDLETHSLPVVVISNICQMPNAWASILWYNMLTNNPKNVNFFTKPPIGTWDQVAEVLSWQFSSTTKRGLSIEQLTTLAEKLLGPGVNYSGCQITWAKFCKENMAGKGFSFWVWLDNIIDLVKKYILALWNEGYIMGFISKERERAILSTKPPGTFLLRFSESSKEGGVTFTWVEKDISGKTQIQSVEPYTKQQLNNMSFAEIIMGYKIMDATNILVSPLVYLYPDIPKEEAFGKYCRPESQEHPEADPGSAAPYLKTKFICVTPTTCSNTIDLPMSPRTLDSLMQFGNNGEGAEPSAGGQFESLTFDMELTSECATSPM", "assay": "ATG_STAT3_CIS: Attagene CIS-FACTORIAL HepG2 Assay for human Signal Transducer and Activator of Transcription 3 (STAT3) (AID 2282963)", "settings": "HepG2, Attagene cis-factorial STAT3 reporter transcription; actives raise or lower the signal", "method": "ATG_CIS is a cell-based, multiplexed-readout assay that uses HepG2, a human liver cell line, with measurements taken at 24 hours after chemical dosing in a 24-well plate.ATG_STAT3_CIS is one of 52 assay component(s) measured or calculated from the ATG_CIS assay. It is designed to make measurements of mRNA induction, a form of inducible reporter, as detected with fluorescence intensity signals by Reverse transcription polymerase chain reaction (RT-PCR) and Capillary electrophoresis technology.Data from the assay component ATG_STAT3_CIS was analyzed into 1 assay endpoint. This assay endpoint, ATG_STAT3_CIS, was analyzed with bidirectional fitting relative to DMSO as the negative control and baseline of activity. Using a type of inducible reporter, measures of mRNA for gain or loss-of-signal activity can be used to understand the reporter gene at the transcription factor-level as they relate to the gene STAT3. Furthermore, this assay endpoint can be referred to as a primary readout, because this assay has produced multiple assay endpoints where this one serves a reporter gene function. To generalize the intended target to other relatable targets, this assay endpoint is annotated to the dna binding intended target family, where the subfamily is stat protein.\nHuman liver HepG2 cells are transiently transfected with multiple reporter transcription units (MRTUs) in 6-well plates using FuGene 6 reagent (Roche; 3 ml FuGene/1 mg DNA). The MRTU constructs are regulated by a cis-regulating element (promoter). […] A major difference between the CIS and TRANS system is that in CIS activities of endogenous TFs are measured, whereas the TRANS assay evaluates changes in activities of exogenous, chimeric NR-Gal4 proteins. […] At the end of 24 hour incubation, total RNA was isolated using TriZol reagent (Invitrogen). The isolated RNA is then reverse-transcribed using oligo(dT) primer and Mo-MLV reverse transcriptase (Invitrogen) with DNAse I (Ambion) treatment for 30 min. The one-tenth of the produced cDNA was amplified by PCR using Taq DNA polymerase (Invitrogen) and two reporter sequence-specific primers. The PCR products were fluorescently labeled by primer extension with 6-arboxyfluorescein (6-FAM) 5'-labeled reporter sequence-specific primer (2 min at 95 C, 20 s at 68 C and 10 min at 72 C) and these products were digested with 5U of HpaI (New England Biolabs) for 2h at 37 C. The fragments were purified using Qiaquick PCR columns (Qiagen), analyzed on an ABI 3130xL genetic analyzer (Applied Biosystems) with peak positions identified by using a set of X-rhodamine (ROX)-labeled MapMarker1000 molecular weight standards (BioVentures). The raw capillary electrophoresis data was processed using Attagraph software (Attagene).", "values": [
      {"smiles": "CCCN(CCOc1c(Cl)cc(Cl)cc1Cl)C(=O)n1ccnc1", "outcome": "inactive"},
      {"smiles": "CC1(c2ccc(Oc3ccccc3)cc2)OC(=O)N(Nc2ccccc2)C1=O", "note": "(stereo not given)", "outcome": "inactive"},
      {"smiles": "[2H]C1([2H])[n+]2ccccc2-c2cccc[n+]2C1([2H])[2H]", "outcome": "inactive"},
      {"smiles": "CC[C@H](C)[C@H]1O[C@]2(C=C[C@@H]1C)C[C@@H]1C[C@@H](C/C=C(\\C)[C@@H](O[C@H]3C[C@H](OC)[C@@H](O[C@H]4C[C@H](OC)[C@@H](O)[C@H](C)O4)[C@H](C)O3)[C@@H](C)/C=C/C=C3\\CO[C@@H]4[C@H](O)C(C)=C[C@@H](C(=O)O1)[C@]34O)O2", "note": "(tested in a mixture with another compound)", "outcome": "inactive"},
      {"smiles": "O=C(NC(=O)c1c(F)cccc1F)Nc1ccc(OC(F)(F)C(F)OC(F)(F)F)c(Cl)c1", "note": "(stereo not given)", "outcome": "inactive"},
      {"smiles": "CCOCN(C(=O)CCl)c1c(C)cccc1CC", "outcome": "inactive"},
      {"smiles": "Cc1[nH]c(=O)n(C(C)(C)C)c(=O)c1Cl", "outcome": "inactive"},
      {"smiles": "C#CCN1C(=O)COc2cc(F)c(N3C(=O)C4=C(CCCC4)C3=O)cc21", "outcome": "inactive"},
      {"smiles": "COc1cc(OC)nc(NC(=O)NS(=O)(=O)c2cc(NC=O)ccc2C(=O)N(C)C)n1", "outcome": "inactive"},
      {"smiles": "O=C(Nc1ccccc1)Nc1cnns1", "outcome": "inactive"},
      {"smiles": "CCN(CC)C(=O)SCc1ccc(Cl)cc1", "outcome": "inactive"},
      {"smiles": "COC(=O)c1ccccc1S(=O)(=O)NC(=O)N(C)c1nc(C)nc(OC)n1", "outcome": "inactive"},
      {"smiles": "Clc1ccccc1-c1nnc(-c2ccccc2Cl)nn1", "outcome": "inactive"},
      {"smiles": "CCOc1nc(NC)nc(NC(=O)NS(=O)(=O)c2ccccc2C(=O)OC)n1", "outcome": "inactive"},
      {"smiles": "O=S1OCC2C(CO1)C1(Cl)C(Cl)=C(Cl)C2(Cl)C1(Cl)Cl", "note": "(stereo not given)", "outcome": "inactive"},
      {"smiles": "Oc1ccc(Cl)cc1Cc1ccccc1", "outcome": "inactive"},
      {"smiles": "CC1(C)C(C=C(Cl)Cl)C1C(=O)OC(C#N)c1ccc(F)c(Oc2ccccc2)c1", "note": "(stereo not given)", "outcome": "inactive"},
      {"smiles": "CCC(C)Nc1c([N+](=O)[O-])cc(C(C)(C)C)cc1[N+](=O)[O-]", "note": "(stereo not given)", "outcome": "inactive"},
      {"smiles": "O=C(O)COc1ccc(Cl)cc1Cl", "outcome": "inactive"},
      {"smiles": "CC(C)OC(=O)Nc1cccc(Cl)c1", "outcome": "inactive"},
      {"smiles": "CNC(=O)/C=C(\\C)OP(=O)(OC)OC", "outcome": "inactive"},
      {"smiles": "Cc1cc(C)nc(NC(=O)NS(=O)(=O)c2ccccc2C(=O)OC2COC2)n1", "outcome": "inactive"},
      {"smiles": "CCC(C)(C)C(=O)OC1=C(c2ccc(Cl)cc2Cl)C(=O)OC12CCCCC2", "outcome": "inactive"},
      {"smiles": "COP(=S)(OC)Oc1ccc([N+](=O)[O-])cc1", "outcome": "inactive"},
      {"smiles": "ClC1C(Cl)C(Cl)C(Cl)C(Cl)C1Cl", "note": "(stereo not given)", "outcome": "inactive"},
      {"smiles": "CCOC1Oc2ccc(OS(C)(=O)=O)cc2C1(C)C", "note": "(stereo not given)", "outcome": "inactive"},
      {"smiles": "COP(=O)(OC)OC=C(Cl)Cl", "outcome": "inactive"},
      {"smiles": "O=C(O)C(F)(F)C(F)(F)C(F)(F)C(F)(F)C(F)(F)C(F)(F)C(F)(F)F", "outcome": "inactive"},
      {"smiles": "N#CN", "outcome": "inactive"},
      {"smiles": "CCS(=O)(=O)c1cccnc1S(=O)(=O)NC(=O)Nc1nc(OC)cc(OC)n1", "outcome": "inactive"},
      {"smiles": "COP(=S)(OC)Oc1ccc(SC)c(C)c1", "outcome": "inactive"},
      {"smiles": "COc1nn(CSP(=S)(OC)OC)c(=O)s1", "outcome": "inactive"},
      {"smiles": "CNC(=O)CSP(=S)(OC)OC", "outcome": "inactive"},
      {"smiles": "COC(=O)c1ccccc1S(=O)(=O)NC(=O)Nc1nc(C)nc(OC)n1", "outcome": "inactive"},
      {"smiles": "CCCN(CCC)c1c([N+](=O)[O-])cc(C(F)(F)F)cc1[N+](=O)[O-]", "outcome": "inactive"},
      {"smiles": "CCc1ccc(C(=O)NN(C(=O)c2cc(C)cc(C)c2)C(C)(C)C)cc1", "outcome": "inactive"},
      {"smiles": "N#Cc1c(Cl)c(Cl)c(Cl)c(C#N)c1Cl", "outcome": "inactive"},
      {"smiles": "CNC(=O)Oc1ccccc1OC(C)C", "outcome": "inactive"},
      {"smiles": "O=S(=O)(O)C(F)(F)C(F)(F)C(F)(F)C(F)(F)C(F)(F)C(F)(F)C(F)(F)C(F)(F)F", "outcome": "inactive"},
      {"smiles": "O=C1c2ccccc2C(=O)N1SC(Cl)(Cl)Cl", "outcome": "inactive"}
    ]}
  ]
}
